# From PubChem BioAssay
# Most compounds without a hit are left out; they make up all but 4.1% or so of the library.
# DAX1 inh-1 = inhibits human nuclear receptor DAX1; inhibition, % at 6.75 µM; P51843; HEK293 Gal4-DAX1 luciferase reporter, luminescence; AID 504766; 340,000 tested, 0.99% active;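 active = inhibition above the mean over all tested compounds plus 3 SD, cut at about 4.2% in these data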;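 also: 0% = DAX1-transfected cells with DMSO and 100% = empty-vector control cells with DMSO; inhibition shows as a rise in luminescence from relieved DAX1 repression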
# Target sequence (P51843 207-470 limits assumed): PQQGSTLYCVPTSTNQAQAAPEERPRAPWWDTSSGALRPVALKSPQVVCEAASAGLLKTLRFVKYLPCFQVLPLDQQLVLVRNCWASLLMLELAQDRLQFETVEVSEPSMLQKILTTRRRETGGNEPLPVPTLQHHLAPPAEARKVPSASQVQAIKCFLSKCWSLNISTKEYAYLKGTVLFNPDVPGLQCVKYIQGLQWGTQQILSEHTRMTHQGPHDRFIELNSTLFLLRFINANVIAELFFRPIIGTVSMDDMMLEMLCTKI
# hcDAF-12 act = activates DAF-12 receptor from parasite H. contortus; HEK293 hcDAF-12 lit1-tk-luc reporter, luminescence; 0% DMSO, 100% Δ7-dafachronic acid; activation, % at 6.8 µM; 370,000 tested, 1.4% active; AID 652067;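 active = activation above the mean of all tested compounds plus 3 SD, cut at about 5.5% in these data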;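 also: 100% = response to 3 µM Δ7-dafachronic acid high control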
# DAX1 inh-2 = blocks DAX1 repression of SF-1 activated StAR promoter. HEK293T StAR-luciferase reporter, SF-1/DAX-1 repression relief. inhibition, % at 6.8 µM. 370,000 tested, 1.1% active;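 active = inhibition above the mean over all tested compounds plus 3 SD, cut at about 3.6% in these data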;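 also: 0% = DAX-1 cells with DMSO and 100% = cells lacking DAX-1 with DMSO; higher inhibition means more luminescence from relief of DAX-1 repression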
# ssDAF-12 act = S. stercoralis DAF-12 activation, primary screen. HEK293 ssDAF-12/GRIP1 lit1-tk-luc reporter, luminescence; % of 3 µM dafachronic acid response. activation, % at 6.8 µM. 370,000 tested, 1% active. AID 652126;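 active = activation above the mean over all tested compounds plus 3 SD, cut at about 0.9% in these data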;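 also: 0% = DMSO-only wells and 100% = 3 µM delta7-dafachronic acid wells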
# hgDAF-12 ag = agonists of H. glycines DAF-12 nuclear receptor; HEK293 GAL4-hgDAF12 UAS-luciferase reporter, agonist luminescence; normalized to butyrate control; activation, % at 6.8 µM; 370,000 tested, 1.8% active; AID 687014;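 active = activation above a cutoff set at the mean of all screened compounds plus 3 SD, cut at about 10% in these data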;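 also: 0% = DMSO wells and 100% = sodium butyrate wells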
# An asterisk follows results filed as active; x = no result shown.
SMILES,DAX1 inh-1,hcDAF-12 act,DAX1 inh-2,ssDAF-12 act,hgDAF-12 ag
COc1ccccc1C(=O)NC1CCCCN(Cc2ccc(OC(F)(F)F)cc2)C1=O (stereo unspecified),x,-0.9,-0.5,-1.1,4.4
Cc1cccc(NC(=O)c2c(C)nc3ccccn23)c1,-1.3,-1.3,1.2,-1.0,2.5
Cc1ccc(NC(=O)NC(=O)COC(=O)c2ccc(O)cc2O)c(C)c1,2.2,-1.4,-0.4,-1.9,-1.6
Cc1nnc(NC(=O)c2ccc3c(c2)OCO3)s1,3.1,2.6,2.8,-0.1,12.4*
Cc1ccc(S(=O)(=O)Nc2nc3ccc(N)cc3s2)cc1,-0.2,-1.5,-0.2,-0.8,-1.1
CCOC(=O)c1sc(=NC(=O)c2ccc(C)c(C)c2)n(C)c1C,-0.5,0.1,0.4,-0.4,4.3
COc1ccc(CN2CCNC(=O)C2CC(=O)N(Cc2nccn2C)C(C)C)c(OC)c1 (stereo unspecified),4.4*,-0.5,-0.7,-0.5,0.1
COc1ccc(NC(=O)c2cc(-c3ccc(F)cc3C)n[nH]2)cc1OC,x,-3.2,1.7,-1.3,-3.9
O=C(O)[C@@H]1Cc2ccccc2N1,3.9,4.1,-0.6,1.0*,-1.8
CCc1ccccc1Oc1nc(NC(C)C)nc2ccsc12,x,1.6,-0.6,-1.0,-1.1
COc1ccc(-n2cc(COC(=O)NCCc3ccccc3)nn2)cc1,x,-1.1,-0.3,-0.1,0.1
CNC(=O)C[C@H]1C(=O)N(c2ccccc2)C[C@@H]1CSC,2.2,1.2,0.1,-1.1,-0.2
COc1cc(-c2cc(NC=O)c3ncc(-c4ccc(C(C)=O)cc4)n3c2)cc(OC)c1OC,x,-3.3,-3.9,-2.2,-4.4
c1ccc(CSc2nnc(NC3CCCCC3)s2)cc1,3.7,1.4,3.2,-0.4,11.9*
C[C@H]1C(=O)[C@]23C[C@H]1CC[C@H]2[C@]1(C)[C@@H](O)CC[C@@](C)(C(=O)O)[C@H]1C[C@@H]3O,x,0.5,-1.6,0.2,2.6
C=C(C)/C=C1/C(Cc2ccccc2)N(CC2CC2)C(=N)N1C(=O)OCc1ccccc1 (stereo unspecified),x,-2.1,-1.3,-1.5,2.4
Cc1ccc(C(=O)c2cc3ccccc3o2)cc1,2.8,3.2,1.6,-0.1,11.8*
O=C1CCc2cc(S(=O)(=O)N3CCC(C(=O)NCCC4=CCCCC4)CC3)ccc2N1,6.2*,0.8,0.5,-1.0,0.6
O=C(Nc1ccccc1O)c1nc(Cl)ccc1Cl,1.7,5.9*,0.2,2.5*,-0.5
CS(=O)(=O)Nc1ccc(C2=NN(S(C)(=O)=O)C(c3ccc4nccnc4c3)C2)cc1 (stereo unspecified),0.0,-0.9,-0.2,-0.5,2.0
Cc1ccccc1CN1CCCCC(NC(=O)c2ccccc2F)C1=O (stereo unspecified),x,-2.5,-2.2,0.2,-1.0
COc1ccc(NC(=O)c2cc(C3CCCCN3C(=O)c3ccc(Cl)cc3)on2)c(C)c1 (stereo unspecified),x,-1.6,-1.0,-1.7,-1.5
CC(NC(=O)Cn1cccc1)c1ccccc1 (stereo unspecified),1.0,-0.3,4.0*,-1.2,-1.3
CCOC(=O)N1CCN(C(=O)C2CCN(C(=O)c3ccc(C(C)(C)C)cc3)CC2)CC1,4.4*,1.4,-0.3,-0.2,-1.5
CC(=O)Nc1cc(-c2cccc(F)c2)cn2c(-c3ccc(F)c(Cl)c3)cnc12,x,-0.2,4.5*,-1.2,-1.6
SMILES,DAX1 inh-1,hcDAF-12 act,DAX1 inh-2,ssDAF-12 act,hgDAF-12 ag
O[C@@H](CNC[C@H](O)c1ccccc1)c1ccccc1,-1.0,-0.2,-0.1,-0.6,0.3
Nc1nc2ccccc2cc1C(=O)NCc1cccs1,x,-1.7,-3.1,-1.3,-6.6
C/C(=N\NC(=S)NC1CCCCC1)c1ccc(Cl)c(Cl)c1,25.0*,-1.1,0.3,-1.6,-1.5
CC(=O)C1=C(O)C(=O)OC1c1ccc(Cl)cc1 (stereo unspecified),4.4*,-0.5,-0.2,-0.5,1.1
O=c1[nH]cnc2c1ccn2C1OC(CO)C(O)C1O (stereo unspecified),0.0,-2.3,-0.8,-1.1,-0.6
Cc1ccc(CN2CCCCC(NC(=O)c3ccccc3C)C2=O)cc1 (stereo unspecified),x,-2.5,-0.8,-1.2,0.9
O=C(Nc1nccs1)C1(C(=O)C2CC2)CC(c2ccccn2)=NO1 (stereo unspecified),x,3.0,1.0,1.0*,6.4
COP(=O)(OC)C(Cc1ccccc1)NC(=O)CNC(=O)OCc1ccccc1 (stereo unspecified),x,-2.2,-0.3,-0.5,-0.4
O=C(NC(=S)Nc1ccccc1N1CCCCC1)c1ccco1,-1.8,0.7,0.3,-0.9,0.2
CCC1CCc2sc(C(=O)NNC(=S)NCC3CCCO3)cc2C1 (stereo unspecified),0.7,-0.7,-0.2,-0.9,2.8
Cc1ccccc1NC(=O)Cc1c[nH]c2ccccc12,2.2,3.6,0.4,1.0*,1.1
CC1CCC(NC(=O)CCNC(=O)c2ccc(Br)cc2)CC1 (stereo unspecified),1.4,2.0,4.3*,-0.5,9.8
O=C(O)C1=C(C(=O)Nc2ccc(F)c(Cl)c2)CCCC1,0.6,0.3,1.0,-0.2,-0.5
NC(=O)c1ccccc1OCc1cccc2ccccc12,0.5,-1.8,0.2,-1.5,0.3
CSc1ncnc2c1ncn2CCCNCc1cccc2ccccc12,1.5,-1.7,1.1,-0.7,-2.6
CCOc1ccc(CCNC(=O)COC(=O)COc2ccc(Cl)cc2)cc1OCC,1.5,-1.7,3.8*,-1.2,-2.5
Nc1nc2ccccc2n1/N=C/c1ccc(Br)cc1,1.5,3.3,2.5,-0.5,12.0*
CCOc1ccccc1CN1[C@@H](c2ccc(OC)cc2)CC(C(=O)OC)(C(=O)OC)[C@H]1c1ccccc1,x,0.9,0.2,-1.2,5.0
C/C(=N\NC(=O)c1ccccc1F)c1ccc(C#N)cc1,4.5*,1.3,2.7,-0.9,5.1
C[C@@H](NC(=O)[C@@H]1Cc2ccccc2CN1)C(=O)Nc1ccc2c(c1)OCO2,5.2*,-0.6,1.4,-0.5,3.2
Cc1cc(C(=O)OCCCN(C)C2CN(Cc3cn(Cc4ccccc4C(F)(F)F)nn3)S(=O)(=O)C2)no1 (stereo unspecified),x,-1.7,-1.1,-1.3,0.0
Cn1nc(-c2ccc(S(N)(=O)=O)s2)cc1C(F)(F)F,1.1,-0.1,0.0,-1.8,2.0
COc1ccc(-c2nnc(SCc3ccccc3F)o2)cc1,1.4,6.4*,4.4*,0.7,11.8*
O=C(NCCN1CCC(n2c(=O)[nH]c3ccccc32)CC1)c1cccc(Cl)c1,x,-1.5,-0.5,-0.7,18.8*
Cc1ccc(Nc2c(-c3ccc(C)o3)nc3cnccn23)cc1,1.9,1.9,2.4,-1.1,11.6*
Cc1cccc(N2C(=O)C3C4C=CC(CC4)C3C2=O)c1 (stereo unspecified),0.0,-2.7,-0.2,-0.7,1.5
COc1ccc(C2=NOC(CN3C(=O)c4ccccc4S3(=O)=O)C2)cc1 (stereo unspecified),1.0,3.5,1.6,0.5,12.2*
Cc1cccn2cc(-c3ccc4c(c3)NC(=O)CO4)nc12,-1.6,-0.5,-0.6,-1.1,1.7
